Drawing on PubChem BioAssay, this text covers fold change for 40 molecules.

Unmarked numbers belong to inactive results.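 The calls were made as follows: active = compounds whose cell count with miR-34 switched on is under 0.7 times the count with it off; inactive = the rest.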

This assay is described as follows: viability loss with induced miR-34 in A549 – imaging, A549 dox-inducible miR-34, nuclei and caspase counts, primary screen (AID 1347080). Also: test concentration not given here. To be noted: A549 miR-34 inducible, Hoechst nuclei count, 48 h; stronger effect = lower value; cell number ratio, induced over uninduced.
On to `O=C(CN=C(c1ccccc1)c1ccccc1)OCc1ccccc1`, for which the fold change was 0.875.
As to `CCCCC[C@@H](O)/C=C/[C@@H]1[C@H](C/C=C\CCCC(=O)O)[C@@H](O)C[C@H]1O`, the fold change was 0.832.
Next, `CCCCCCCCCCCCCCCC(=O)OC[C@H](COP(=O)([O-])OCC[N+](C)(C)C)OC(=O)CCCCCCCCCCCCCCC`: 0.881; `CCCCC(C)(O)C/C=C/[C@H]1[C@H](O)CC(=O)[C@H]1CCCCCCC(=O)OC` (stereo not given in full): 1.02; `CCCCCC/C=C\CCCCCCCCCCOC(C)=O`: 0.943.
`O=C(O)CCC/C=C\C[C@H]1[C@@H](O)CC(=O)[C@@H]1/C=C/[C@@H](O)COc1cccc(C(F)(F)F)c1`: the fold change was 1.01.
For `CCCCC/C=C\C=C\C(O)CCCCCCCC(=O)OC[C@@H](COC(=O)CCCCCCC/C=C\C=C\C(O)CCCCC)OC(=O)CCCCCCC/C=C\C=C\C(O)CCCCC` (stereo not given in full), the fold change is 1.03.
On to `CCCCCCCC/C=C\CCCCCC(=O)O`, for which the fold change was 0.938.
Turning to `CCCCC[C@H](O)CC[C@@H]1[C@@H](C/C=C\CCCC(=O)O)[C@@H](O)C[C@H]1O`, the fold change is 0.936.
Take `CCCCCCCCCCCCCCCCCC(=O)NCCS(=O)(=O)O`: the fold change was 1.11.
Consider `COc1cc(/C=C/c2ccc(Cl)cc2)cc(OC)c1`, for which the fold change was 1.01.
Next, `C/C(O)=C1\C(=O)[C@@H]2[C@H]3c4c[nH]c5cccc(c45)C[C@H]3C(C)(C)N2C1=O`: 1.02; `CCCCC[C@H](O)/C=C/[C@@H]1[C@H]2CC(CCCCC(=O)O)O[C@H]2C[C@H]1O` (stereo not given in full): 0.937; `CCCCC/C=C\C/C=C\C/C=C\C/C=C\CCCC(=O)NC[C@]1(C)CCC[C@]2(C)c3ccc(C(C)C)cc3CC[C@@H]12`: 0.99.
Turning to `Nc1nc2[nH]c(=O)[nH]c2c(=O)[nH]1`, the fold change is 0.901.
For `CCCCC/C=C\C/C=C\C/C=C\C/C=C\CCCC(=O)OCC(O)CO` (stereo not given) the value was 0.924; for `CC(C)OC(=O)CCC/C=C\C[C@@H]1[C@@H](/C=C/[C@H](O)C2Cc3ccccc3C2)[C@@H](F)C[C@@H]1O`, 0.981; for `CCCCC[C@H](O)/C=C/[C@H]1C=CC(=O)[C@H]1C/C=C\CCCC(=O)O`, 1.06.
With `CCCCC/C=C\C/C=C\C/C=C\C/C=C\CCCC(=O)OCc1ccsc1`, the fold change is 0.989.
On to `CC(C)CCCCCCC/C=C/C(=O)O`, for which the fold change is 0.859.
On to `O=C(OC[C@@H]1O[C@H]1c1ccccc1)Oc1ccc([N+](=O)[O-])cc1`, for which the fold change was 0.896.
As to `CC/C=C/C[C@H](O)/C=C/[C@H]1[C@H](O)CC(=O)[C@@H]1C/C=C\CCCC(=O)O`, the fold change was 0.915.
Turning to `C#CCCC[C@@H](O)CCCCCCCCCCC(=O)O`, the fold change was 0.902.
On to `CCCCCCCCCCCCCCCC(=O)OC[C@H](COP(=O)([O-])OCC[N+](C)(C)C)OC(=O)CCCCCCCC(=O)/C=C/C(=O)O`, for which the fold change was 0.943.
As to `CC#CCC(C)[C@@H](O)/C=C/[C@@H]1[C@H]2C/C(=C\CCCC(=O)O)C[C@H]2C[C@H]1O` (stereo not given in full), the fold change was 0.903.
As to `CC(=O)OCC(=O)[C@@]12N=C(C)O[C@@H]1CC1C3CCC4=CC(=O)C=C[C@]4(C)C3[C@@H](O)C[C@@]12C` (stereo not given in full), the fold change was 0.915.
For `CCCCC[C@H](O)/C=C/[C@H]1[C@H](O)CC(=O)[C@@H]1C/C=C\CCCC(=O)NC(CO)CO` the value was 1.04.
Turning to `O=C(O)CCC/C=C\C[C@@H]1[C@@H](CCC(=O)CCc2ccccc2)[C@H](O)C[C@@H]1O`, the fold change was 0.934.
Next, `c1ccc2c(NCCCCCCCNc3c4c(nc5ccccc35)CCCC4)c3c(nc2c1)CCCC3`: 1.06.
With `C=CCN(C)CCCCCCOc1ccc(C(=O)c2ccc(Br)cc2)c(F)c1`, the fold change is 1.01.
As for `CCCC[C@H](C)C[C@H](O)/C=C/[C@H]1[C@H](O)CC(=O)[C@@H]1CCCC/C=C/C(=O)O`, the fold change is 0.92.
For the molecule `CCCCC[C@H](O)/C=C/[C@H]1C=CC(=O)[C@@H]1CCCCCCC(=O)OCC`, the fold change is 0.941.
With `CCCCCCCC/C=C\CCCCCCCC(=O)C(F)(F)F`, the fold change was 0.972.
Consider `CCCCC/C=C/C=C1/C=CC(=O)[C@@H]1CCCCCCC(=O)O`, for which the fold change is 1.71.
On to `CCCCC(C)(C)[C@H](O)/C=C/[C@H]1[C@H](O)CC(=O)[C@@H]1CCCCCCC(=O)O`, for which the fold change was 0.94.
As for `CC(C)ON(CC(=O)NO)S(=O)(=O)c1ccc(-c2ccccc2)cc1`, the fold change is 0.989.
For `[O-]/[N+](=N/O[C@@H]1O[C@H](CO)[C@H](O)[C@H](O)[C@H]1O)N1CCCC1`, the fold change was 0.904.
Turning to `O=P(O)(O)OC1[C@@H](O)[C@H](O)C(O)[C@H](O)[C@@H]1O` (stereo not given in full), the fold change is 0.924.
`COc1ccc2c(c1)c(CC(=O)Oc1ccc(-c3cc(=S)ss3)cc1)c(C)n2C(=O)c1ccc(Cl)cc1`: the fold change was 0.929.
Take `COc1ccc(-c2nc3cc(F)ccc3s2)cc1OC`: the fold change is 0.915.
